# Assay results taken from PubChem BioAssay AID504710 (Sanford-Burnham Center for Chemical Genomics, 2011).
# Unmarked numbers belong to inactive results. Active and inactive are the calls of the source.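 Rule for the calls: active = inhibition reaching about 16% in any single replicate (limit read from the data); inactive = the rest.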
# Target: Hexokinase HKDC1 (Homo sapiens) (UniProt Q2TB90)
# Test: compounds lowering human HKDC1 activity – biochemical, single concentration, confirmation (AID 504710)
# Conditions: recombinant HKDC1, G6PDH/diaphorase/resazurin fluorescence; at 20 µM; active compounds read high
# Hexokinase HKDC1 (Homo sapiens), sequence (Q2TB90 whole entry, looked up): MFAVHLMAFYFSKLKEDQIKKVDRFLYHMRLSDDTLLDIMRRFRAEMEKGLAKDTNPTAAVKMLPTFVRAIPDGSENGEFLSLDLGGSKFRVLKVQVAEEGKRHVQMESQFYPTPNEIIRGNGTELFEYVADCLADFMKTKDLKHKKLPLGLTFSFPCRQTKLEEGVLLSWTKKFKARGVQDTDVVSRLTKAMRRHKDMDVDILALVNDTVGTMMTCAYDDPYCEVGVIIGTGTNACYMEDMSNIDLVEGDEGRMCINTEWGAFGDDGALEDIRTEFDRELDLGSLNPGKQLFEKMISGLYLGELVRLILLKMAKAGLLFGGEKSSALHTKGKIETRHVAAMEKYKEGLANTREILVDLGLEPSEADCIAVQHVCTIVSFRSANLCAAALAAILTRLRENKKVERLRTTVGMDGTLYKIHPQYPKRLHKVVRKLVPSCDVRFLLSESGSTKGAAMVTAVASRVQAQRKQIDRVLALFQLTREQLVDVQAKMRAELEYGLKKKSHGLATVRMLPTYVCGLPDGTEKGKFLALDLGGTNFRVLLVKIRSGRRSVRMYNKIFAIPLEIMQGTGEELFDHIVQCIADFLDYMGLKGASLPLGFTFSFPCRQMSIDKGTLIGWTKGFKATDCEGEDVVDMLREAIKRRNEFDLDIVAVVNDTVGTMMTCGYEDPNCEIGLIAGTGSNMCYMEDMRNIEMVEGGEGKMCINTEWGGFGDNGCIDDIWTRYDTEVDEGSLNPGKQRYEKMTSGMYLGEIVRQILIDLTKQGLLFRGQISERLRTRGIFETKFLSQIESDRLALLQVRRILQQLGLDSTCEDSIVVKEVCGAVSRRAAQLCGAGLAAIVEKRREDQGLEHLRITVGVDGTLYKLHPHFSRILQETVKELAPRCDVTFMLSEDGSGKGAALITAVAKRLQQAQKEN
row,Compound,inhibition
1,O=C(/C=C/c1ccc(Br)cc1)NC(=S)Nc1ccc(S(=O)(=O)Nc2nccs2)cc1,39.5% (active)
2,CCN(CC)Cc1cc(O)c(CN(CC)CC)cc1O,41.2% (active)
3,O=C1C(Cl)=C(N2CCCCC2)C(=O)C(Cl)=C1c1cnc(N2CCCCC2)s1,49.4% (active)
4,Cc1nc2c(O)c3c(c(O)c2nc1C)C1C=CC3CC1,89.5% (active)
5,Nn1cnnc1N/N=C/c1cc(Br)cc(Br)c1O,-31.9%
6,CN1c2ccc(C=O)c3c(C=O)ccc(c23)N(C)C1(C)C,61.2% (active)
7,CCOC(=O)c1c(C)[nH]c(C2=NNC(=Nc3ccc(OCC)cc3)SC2)c1C,-122%
8,COc1ccc(-c2nc3c(c(=O)n(C)c(=O)n3C)n2CC2CC(c3ccccc3)=NO2)cc1OC (stereo unspecified),-32.8%
9,CC1COCC(C)N1C1=C(Cl)C(=O)c2ccccc2C1=O (stereo unspecified),43.5% (active)
10,CCn1c2ccccc2c2nc3cc(S(=O)(=O)N4CCOCC4)ccc3nc21,-47.4%
11,CC(C)(C)c1nnc(N/N=C/c2cc(Br)ccc2O)n(N)c1=O,-48.8%
12,CC(C)(C)c1c(Cl)c(O)c(-c2ccccc2)c(=O)n1-c1ccccc1,40.9% (active)
13,O=C(O)c1cc(O)c2c(c1)[C@H]([C@H]1c3cc(C(=O)O)cc(O)c3C(=O)c3c(O[C@@H]4O[C@H](CO)[C@@H](O)[C@H](O)[C@H]4O)cccc31)c1cccc(OC3O[C@H](CO)[C@@H](O)[C@H](O)[C@H]3O)c1C2=O (stereo partly specified),52.1% (active)
14,CC(=O)C1=C(c2cccc([N+](=O)[O-])c2)N(C(C)=O)n2c(C)nnc2S1,-387%
15,O=C1C(C2=C(O)c3ccccc3C2=O)=Nc2ccccc21,-162%
16,O=C(Nc1ccc(N2CCCC2)cc1)c1cccc(-c2cc3ccccc3oc2=O)c1,-24.8%
17,CCN(CC)C(=O)c1ccc(C(=O)c2c(C)cc(C)cc2C)cc1,-40.1%
18,O=C(NC(=S)NNC(=O)c1cnccn1)c1ccc(F)cc1,-36.1%
19,CCN(CC)c1ccc2c(c1)oc(=O)c1c(Cl)cc(=O)oc12,47.7% (active)
20,Cc1nonc1C(=O)N/N=C/c1ccc(O)cc1O,-33.6%
21,CCC(c1ccccc1)C(CC)c1cc(O)c(O)c(O)c1 (stereo unspecified),35.8% (active)
